Compounds without any hit were thinned out: in the full panel of roughly 79,000, 15% have a hit. Activity calls are given as the source filed them. Cut-off read from the data, not from the text of the source: active = growth inhibition above about 70%; inactive = the rest.
Legend:
[1] = NCI Yeast Anticancer Drug Screen. Data for the rad52 strain (AID 147);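 note: 0% = growth of vehicle-treated control cultures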; conditions: S. cerevisiae rad52 mutant growth inhibition, stronger effect = higher value
In short: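 Yeast strain carrying a DNA damage repair alteration was exposed to test compounds. Growth inhibition was measured relative to vehicle-treated controls.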

[2] = NCI Yeast Anticancer Drug Screen. Data for the wt1 strain (AID 149);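 note: 0% = growth of vehicle-treated wt1 cultures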; conditions: S. cerevisiae wt1 strain (SPY 50644) growth inhibition, stronger effect = higher value
In short: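 Yeast wt1 strain exposed to compounds; growth inhibition measured relative to vehicle-treated controls.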

[3] = NCI Yeast Anticancer Drug Screen. Data for the rad50EPP+ strain (AID 151);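 note: 0% = growth of vehicle-treated control cultures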; conditions: S. cerevisiae rad50 mutant strain, stronger effect = higher value
In short: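 Yeast strain carrying rad50 alteration (rad50EPP+) exposed to compounds; growth inhibition measured relative to vehicle-treated controls.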

[4] = NCI Yeast Anticancer Drug Screen. Data for the rad50 strain (AID 155);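 note: 0% = growth of vehicle-only cultures of the same strain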; conditions: S. cerevisiae rad50 strain growth inhibition, stronger effect = higher value
In short: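 Yeast carrying a defined DNA repair defect were exposed to test compounds, and growth was compared with vehicle-treated controls to give percent inhibition.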

[5] = NCI Yeast Anticancer Drug Screen. Data for the mec2-1 strain (AID 157); conditions: S. cerevisiae mec2-1 strain, stronger effect = higher value
In short: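 mec2-1 yeast strain, carrying an alteration in DNA damage repair or cell cycle control, was exposed to compounds; growth inhibition was measured relative to vehicle-treated controls.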

[6] = NCI Yeast Anticancer Drug Screen. Data for the sgs1 mgt1 strain (AID 161);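 note: 0% = growth of cultures given vehicle only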; conditions: S. cerevisiae sgs1 mgt1 strain, stronger effect = higher value
In short: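 Compounds are added to genetically altered yeast, and growth is compared with cultures given vehicle alone to give percent inhibition.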

[7] = NCI Yeast Anticancer Drug Screen. Data for the CLN2oe strain (AID 163);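 note: 0% = growth of vehicle-only control cultures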; conditions: S. cerevisiae CLN2oe strain, stronger effect = higher value
In short: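 Yeast cells carrying a defined cell-cycle control alteration were exposed to test compounds. Growth inhibition was scored against vehicle-treated control cultures.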

[8] = NCI Yeast Anticancer Drug Screen. Data for the cln2 rad14 strain (AID 165);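 note: 0% = growth equal to vehicle treated cultures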; conditions: S. cerevisiae cln2 rad14 strain, stronger effect = higher value
In short: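 Yeast carrying cln2 and rad14 alterations (cell cycle control and DNA damage repair) were exposed to compounds. Growth inhibition was measured against vehicle-treated controls.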

[9] = NCI Yeast Anticancer Drug Screen. Data for the bub3 strain (AID 167); conditions: S. cerevisiae bub3 mutant strain, stronger effect = higher value
In short: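 Compounds were applied to a genetically altered yeast strain carrying a cell-cycle control defect. Growth inhibition was scored against vehicle-treated controls.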

[10] = NCI Yeast Anticancer Drug Screen. Data for the wt2 strain (AID 169);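 note: 0% = growth of vehicle-treated yeast cultures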; conditions: S. cerevisiae wt2 strain growth inhibition, stronger effect = higher value
In short: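 Yeast cells were exposed to test compounds, and growth inhibition was measured relative to vehicle-treated controls.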

[11] = NCI Yeast Anticancer Drug Screen. Data for the mlh1 strain (AID 171);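 note: 0% = growth of vehicle-treated control cultures of the same strain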; conditions: S. cerevisiae mlh1 strain growth inhibition, stronger effect = higher value
In short: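 Yeast carrying a defined genetic alteration in DNA damage repair or cell cycle control were exposed to test compounds. Growth inhibition was measured relative to vehicle-treated controls.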

[12] = NCI Yeast Anticancer Drug Screen. Data for the mlh1 rad18 strain (AID 175); conditions: S. cerevisiae mlh1 rad18 strain growth inhibition, stronger effect = higher value
In short: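 Growth inhibition of the yeast strain was measured after compound exposure and expressed relative to vehicle-treated controls. The strain carries defined defects in DNA damage repair.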

[13] = NCI Yeast Anticancer Drug Screen. Data for the rad18 strain (AID 177); conditions: S. cerevisiae rad18 mutant growth inhibition, stronger effect = higher value
In short: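 Yeast carrying a defined DNA damage repair alteration were exposed to compounds. Growth inhibition was expressed relative to vehicle-treated controls.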

[14] = at 5.0 µM (retest, dose inferred, filed as 0.5)
[15] = at 50.0 µM (retest, dose inferred, filed as 5.0)

Measured: growth inhibition

COc1ccc(CCN2C(=O)C=CC2=O)cc1OC
inactive: [1]; at 1.2 µM 13% | [1]; at 3.7 µM 37% | [2]; at 1.2 µM -1% | [2]; at 3.7 µM 7% | [2]; at 11.0 µM 62% | [3]; at 1.2 µM 7% | [3]; at 3.7 µM 50% | [4]; at 1.2 µM 4% | [4]; at 3.7 µM 18% | [4]; [14] 27% | [4]; at 11.0 µM 67% | [4]; [15] 51% | [5]; at 1.2 µM 5% | [5]; at 3.7 µM 38% | [5]; [14] 43% | [5]; [15] 42% | [7]; at 1.2 µM 17% | [7]; at 3.7 µM 33% | [9]; at 1.2 µM 15% | [9]; at 3.7 µM 43% | [10]; at 1.2 µM -21% | [10]; at 3.7 µM 5% | [10]; at 11.0 µM 48% | [11]; at 1.2 µM -19% | [11]; at 3.7 µM 4% | [11]; at 11.0 µM 53% | [12]; [14] 23% | [12]; [15] 44% | [13]; at 1.2 µM -2% | [13]; at 3.7 µM 15% | [13]; at 11.0 µM 64%
active: [1]; at 11.0 µM 79% | [1]; at 33.0 µM 99% | [1]; at 100.0 µM 99% | [2]; at 33.0 µM 99% | [2]; at 100.0 µM 99% | [3]; at 11.0 µM 82% | [3]; at 33.0 µM 96% | [3]; at 100.0 µM 98% | [4]; at 33.0 µM 98% | [4]; at 50.0 µM 83.2% | [4]; at 100.0 µM 98% | [5]; at 11.0 µM 79% | [5]; at 33.0 µM 100% | [5]; at 50.0 µM 92.3% | [5]; at 100.0 µM 100% | [6]; [14] 74% | [6]; [15] 98% | [7]; at 11.0 µM 81% | [7]; at 33.0 µM 99% | [7]; at 100.0 µM 99% | [8]; [14] 78% | [8]; [15] 99% | [9]; [14] 97% | [9]; at 11.0 µM 88% | [9]; at 33.0 µM 99% | [9]; [15] 97% | [9]; at 100.0 µM 99% | [10]; at 33.0 µM 99% | [10]; at 100.0 µM 99% | [11]; at 33.0 µM 99% | [11]; at 100.0 µM 98% | [12]; at 50.0 µM 84.4% | [13]; at 33.0 µM 98% | [13]; at 100.0 µM 98%

Reference: PubChem BioAssay (NCI)
